Here are results for 40 compounds from PubChem BioAssay (NCI).

This is part of a sample that, as a whole, favours compounds with a hit. Of some 79,000 tested, about 15% had one in any assay. Active and inactive are the calls of the source. Rule as the data show it: active = growth inhibition above about 70%; inactive = the rest.

The first experiment can be described thus: NCI Yeast Anticancer Drug Screen. Data for the sgs1 mgt1 strain (AID 161).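 Also: 0% = growth of cultures given vehicle only.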 The following applies: S. cerevisiae sgs1 mgt1 strain, at 50.0 µM, active compounds read high. The procedure, abridged: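 Percent growth inhibition was derived by comparing compound-exposed mutant yeast with vehicle-exposed cultures. The strain carries alterations in DNA damage repair.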
Take `CCC(Cc1ccccc1)OC(=O)c1ccccc1C(=O)O` (stereo not given): the growth inhibition was 8% (inactive).

For the compound `O=c1[nH]c2cc(Cl)ccc2nc1/C(=N\O)C(O)c1cccc([N+](=O)[O-])c1` (stereo not given), the growth inhibition was -7.75% (inactive).

With `CC(=O)CCCC(=O)O`, the growth inhibition was -24.5% (inactive).

In the case of `O=C(NNc1nc(N2CCOCC2)nc(N2CCOCC2)n1)c1ccccc1`, the growth inhibition was 10.9% (inactive).

On to `CN(C)CCCc1cccc2[nH]c3c(c12)CN(C)CC3`, for which the growth inhibition was 23.6% (inactive).

Take `O=C(c1ccccc1)c1ccccc1NCC(O)COc1cccc2ccccc12` (stereo not given): the growth inhibition is -21.9% (inactive).

Regarding `CCOC(=O)C1=C(C)N[C@H](c2ccccc2[N+](=O)[O-])N[C@H]1c1ccccc1[N+](=O)[O-]`, the growth inhibition was 19.9% (inactive).

Consider `Cc1ccc(N=Cc2ccc(C(N)=S)cc2)cc1`, for which the growth inhibition was 1.45% (inactive).

In the case of `COC1OC(OC)c2cc([N+](=O)[O-])ccc21` (stereo not given), the growth inhibition is 18.1% (inactive).

On to `CCCC(=O)c1ccc2c(ccc(=O)n2C)c1`, for which the growth inhibition was -5.2% (inactive).

As to `N#Cc1c(N)[n+]([O-])c2c([n+]1[O-])CCCC2`, the growth inhibition was 7% (inactive).

For the compound `Clc1ccc(C2=NCCO2)cc1`, the growth inhibition was -5.75% (inactive).

For `Cc1cc(N)c(NC2OC(CO)C(O)C2O)cc1C` (stereo not given), the growth inhibition is 4.75% (inactive).

Regarding `N#CC(C#N)=CNc1cccc(Cl)c1`, the growth inhibition is 29.2% (inactive).

`COc1ccc(CC(C)SC(CC(=O)O)C(=O)O)cc1` (stereo not given): the growth inhibition is 16.4% (inactive).

Regarding `O=C(O)C(O)c1c[nH]c2ccccc12` (stereo not given), the growth inhibition was -26.6% (inactive).

Regarding `CCc1cccc(C(C)C)c1NC(=O)C(=O)C1C(=O)Nc2ccccc2S1=O` (stereo not given), the growth inhibition was -16.9% (inactive).

As to `O=C1N=C2SC(=S)NC(=S)N2NC12c1ccccc1-c1ccccc12`, the growth inhibition is 31% (inactive).

Consider `O=C(COc1ccccc1)Nc1ccc(C(=O)O)cc1`, for which the growth inhibition was -3.35% (inactive).

As for `O=S(=O)(O)C(O)C(F)(F)C(F)(F)C(F)(F)F` (stereo not given), the growth inhibition was 22.9% (inactive).

As to `CCN(CC)CCCn1c(-c2ccccc2)ccc1-c1ccccc1`, the growth inhibition was 8.1% (inactive).

As to `O=C(CCCCCCCCC(=O)OCC1OC(n2cnc3c(=O)[nH]cnc32)C(O)C1O)OCC1OC(n2cnc3c(=O)[nH]cnc32)C(O)C1O` (stereo not given), the growth inhibition is -42.3% (inactive).

For `C#CCN(CC#C)C(=O)C(=O)c1c[nH]c2ccc(OC)cc12`, the growth inhibition was 56.8% (inactive).

With `COc1ccc2c(c1)CCN1CCc3ccccc3CC21` (stereo not given), the growth inhibition was 58.5% (inactive).

Turning to `O=C(CCNC(=O)OCc1ccccc1)NC(Cc1ccccc1)C(=O)OCc1ccccc1` (stereo not given), the growth inhibition was 4.55% (inactive).

On to `Nc1[nH]n(-c2ccccc2)c(=O)c1/C=N/C(=S)NC1CCCCC1`, for which the growth inhibition is -61% (inactive).

Take `Fc1cccc(CSc2cnnc(SCc3cccc(F)c3)c2SCc2cccc(F)c2)c1`: the growth inhibition is -13.7% (inactive).

On to `CC(C)=Cc1cc(-c2cc(C=C(C)C)[nH]n2)n[nH]1`, for which the growth inhibition is -20.4% (inactive).

As to `CC(/C=C/c1ccccc1)=N\N=C(C)\C=C\c1ccccc1`, the growth inhibition is -31.4% (inactive).

For `Nc1cccc(CNC(=O)COc2ccc(Cl)cc2C(=O)O)c1`, the growth inhibition is -2.7% (inactive).

Take `CC(C)CCc1c(N)nc(N)[nH]c1=O`: the growth inhibition was -8.6% (inactive).

`CN(C)CCC(=O)c1ccc(C(=O)CCN(C)C)cc1`: the growth inhibition was -17.1% (inactive).

On to `Clc1ccccc1C1N2CCCCC2[C@@H]2c3[nH]c4ccccc4c3CCN12` (stereo not given in full), for which the growth inhibition is 9.25% (inactive).

Turning to `N#Cc1c(-c2ccccc2)cc(-c2ccc(N)cc2)[nH]c1=O`, the growth inhibition is 13.2% (inactive).

Regarding `S=C1Cc2c(-c3ccc(Br)cc3)cc(-c3ccccc3)nc2-c2ccccc2N1`, the growth inhibition is 23.4% (inactive).

Turning to `CSc1nc2nc[nH]c2c(=O)[nH]1`, the growth inhibition is -16.2% (inactive).

For `CCC(=O)CCN(CC)CC`, the growth inhibition was -55.8% (inactive).

For the compound `CC1(c2nc3ccccc3[nH]2)CCC(C(=O)O)C(C)(C)O1` (stereo not given), the growth inhibition was -18.4% (inactive).

As for `CCCCCCCCOCCS(=O)(=O)O`, the growth inhibition is -0.15% (inactive).

Take `COc1ccc(/C=C2\CCCC(C(NO)c3ccc(OC)cc3)C2=NO)cc1` (stereo not given): the growth inhibition was 26.8% (inactive).

The next experiment is described as follows: NCI Yeast Anticancer Drug Screen. Data for the cln2 rad14 strain (AID 165).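 Also: 0% = growth equal to vehicle treated cultures.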 The following applies: S. cerevisiae cln2 rad14 strain, at 50.0 µM, active compounds read high. In a few lines:
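Growth inhibition, relative to vehicle-treated controls, is the read-out. The test organism is a yeast strain with defined genetic alterations, cln2 rad14.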
For the compound `CCC(Cc1ccccc1)OC(=O)c1ccccc1C(=O)O` (stereo not given), the growth inhibition is -43.3% (inactive).

Consider `O=c1[nH]c2cc(Cl)ccc2nc1/C(=N\O)C(O)c1cccc([N+](=O)[O-])c1` (stereo not given), for which the growth inhibition was 11.9% (inactive).

Turning to `CC(=O)CCCC(=O)O`, the growth inhibition is -11.9% (inactive).

As to `O=C(NNc1nc(N2CCOCC2)nc(N2CCOCC2)n1)c1ccccc1`, the growth inhibition is 15.3% (inactive).

Turning to `CN(C)CCCc1cccc2[nH]c3c(c12)CN(C)CC3`, the growth inhibition was 7.85% (inactive).

For `O=C(c1ccccc1)c1ccccc1NCC(O)COc1cccc2ccccc12` (stereo not given), the growth inhibition was -13.8% (inactive).

Consider `CCOC(=O)C1=C(C)N[C@H](c2ccccc2[N+](=O)[O-])N[C@H]1c1ccccc1[N+](=O)[O-]`, for which the growth inhibition was 7% (inactive).

For `Cc1ccc(N=Cc2ccc(C(N)=S)cc2)cc1`, the growth inhibition was -17.4% (inactive).

For the compound `COC1OC(OC)c2cc([N+](=O)[O-])ccc21` (stereo not given), the growth inhibition is 23.2% (inactive).

Turning to `CCCC(=O)c1ccc2c(ccc(=O)n2C)c1`, the growth inhibition is 38.1% (inactive).

Take `N#Cc1c(N)[n+]([O-])c2c([n+]1[O-])CCCC2`: the growth inhibition was -43.2% (inactive).

`Clc1ccc(C2=NCCO2)cc1`: the growth inhibition was -11.8% (inactive).

With `Cc1cc(N)c(NC2OC(CO)C(O)C2O)cc1C` (stereo not given), the growth inhibition is -43.1% (inactive).

With `N#CC(C#N)=CNc1cccc(Cl)c1`, the growth inhibition is 9.45% (inactive).

In the case of `COc1ccc(CC(C)SC(CC(=O)O)C(=O)O)cc1` (stereo not given), the growth inhibition was -37.9% (inactive).

`O=C(O)C(O)c1c[nH]c2ccccc12` (stereo not given): the growth inhibition was -1.25% (inactive).

`CCc1cccc(C(C)C)c1NC(=O)C(=O)C1C(=O)Nc2ccccc2S1=O` (stereo not given): the growth inhibition is -11.2% (inactive).

Consider `O=C1N=C2SC(=S)NC(=S)N2NC12c1ccccc1-c1ccccc12`, for which the growth inhibition is 10.5% (inactive).

Regarding `O=C(COc1ccccc1)Nc1ccc(C(=O)O)cc1`, the growth inhibition is 1.85% (inactive).

For `O=S(=O)(O)C(O)C(F)(F)C(F)(F)C(F)(F)F` (stereo not given), the growth inhibition was -37.8% (inactive).

On to `CCN(CC)CCCn1c(-c2ccccc2)ccc1-c1ccccc1`, for which the growth inhibition was -16.4% (inactive).

With `O=C(CCCCCCCCC(=O)OCC1OC(n2cnc3c(=O)[nH]cnc32)C(O)C1O)OCC1OC(n2cnc3c(=O)[nH]cnc32)C(O)C1O` (stereo not given), the growth inhibition is -8.3% (inactive).

Take `C#CCN(CC#C)C(=O)C(=O)c1c[nH]c2ccc(OC)cc12`: the growth inhibition is 44.5% (inactive).

Take `COc1ccc2c(c1)CCN1CCc3ccccc3CC21` (stereo not given): the growth inhibition was 45.9% (inactive).

As for `O=C(CCNC(=O)OCc1ccccc1)NC(Cc1ccccc1)C(=O)OCc1ccccc1` (stereo not given), the growth inhibition was -15.3% (inactive).

Consider `Nc1[nH]n(-c2ccccc2)c(=O)c1/C=N/C(=S)NC1CCCCC1`, for which the growth inhibition was -63.2% (inactive).

Take `Fc1cccc(CSc2cnnc(SCc3cccc(F)c3)c2SCc2cccc(F)c2)c1`: the growth inhibition was 14.6% (inactive).

Take `CC(C)=Cc1cc(-c2cc(C=C(C)C)[nH]n2)n[nH]1`: the growth inhibition is -24.6% (inactive).

In the case of `CC(/C=C/c1ccccc1)=N\N=C(C)\C=C\c1ccccc1`, the growth inhibition was 20.9% (inactive).

Turning to `Nc1cccc(CNC(=O)COc2ccc(Cl)cc2C(=O)O)c1`, the growth inhibition is -7.6% (inactive).

As to `CC(C)CCc1c(N)nc(N)[nH]c1=O`, the growth inhibition was -42% (inactive).

For `CN(C)CCC(=O)c1ccc(C(=O)CCN(C)C)cc1`, the growth inhibition is -14.8% (inactive).

For the compound `Clc1ccccc1C1N2CCCCC2[C@@H]2c3[nH]c4ccccc4c3CCN12` (stereo not given in full), the growth inhibition was 9.25% (inactive).

On to `N#Cc1c(-c2ccccc2)cc(-c2ccc(N)cc2)[nH]c1=O`, for which the growth inhibition is 33.4% (inactive).

Regarding `S=C1Cc2c(-c3ccc(Br)cc3)cc(-c3ccccc3)nc2-c2ccccc2N1`, the growth inhibition was 20.6% (inactive).

Consider `CSc1nc2nc[nH]c2c(=O)[nH]1`, for which the growth inhibition was -14.2% (inactive).

`CCC(=O)CCN(CC)CC`: the growth inhibition was -5% (inactive).

As to `CC1(c2nc3ccccc3[nH]2)CCC(C(=O)O)C(C)(C)O1` (stereo not given), the growth inhibition was 15.6% (inactive).

Take `CCCCCCCCOCCS(=O)(=O)O`: the growth inhibition was -22.6% (inactive).

In the case of `COc1ccc(/C=C2\CCCC(C(NO)c3ccc(OC)cc3)C2=NO)cc1` (stereo not given), the growth inhibition is 1.15% (inactive).
